Source: PubChem (National Center for Advancing Translational Sciences (NCATS))
GBA mod: alters purified human glucocerebrosidase activity | P04062 | actives 1.1% (n = 48,000) | AID 360 | Potency, µM | purified enzyme, resorufin glucoside fluorescence (screen aimed at inhibitors), 20 min; in the data active = potency below about 15 µM; inconclusive = mostly about 16 µM to 33 µM;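 note: the screen sought inhibitors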
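Wild-type enzyme at 0.2 nM final in 50mM citric acid/KH2PO4, 10mM sodium taurocholate, 0.01% tween-20, pH 5.9, with resorufin beta-D-glucopyranoside at 30 uM final. Compounds titrated, 20 min at RT, red fluorescence read; AC50 from titration.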
Casp1 inh: blocks human caspase-1 allosterically or competitively; P29466; Caspase-1 enzyme, Ac-WEHD-AFC fluorogenic rate; Potency, µM (highest dose often 57.5 µM), most hits filed as inhibitors; actives 0.03% (n = 75,000); AID 900
Target sequence (P29466 120-297 limits assumed): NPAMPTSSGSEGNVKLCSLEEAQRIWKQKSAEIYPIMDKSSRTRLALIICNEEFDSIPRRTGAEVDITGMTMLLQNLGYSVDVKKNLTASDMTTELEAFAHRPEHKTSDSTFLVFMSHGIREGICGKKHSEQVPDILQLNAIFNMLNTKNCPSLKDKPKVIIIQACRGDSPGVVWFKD
Target sequence (P29466 317-404 limits assumed): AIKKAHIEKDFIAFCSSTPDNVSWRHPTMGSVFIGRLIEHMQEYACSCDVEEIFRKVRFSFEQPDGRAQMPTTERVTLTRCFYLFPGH
TSHR ag: TSH receptor (human) agonism. P16473. HEK293-CNG-TSHR cells (CNG channel as cAMP sensor), membrane potential dye, cAMP. Potency, µM (doses to about 57.1 µM), actives largely listed as activators. actives 0.48% (n = 73,000). AID 926; active = well fitted activation curve with a large enough effect in the main read-out, with a control signal flat, not every such curve was filed as active; inconclusive = small, poorly fitted or top-dose-only effect, or a change in a side signal; inactive = no such curve, though single readings can be large or run the other way; reference of the percent scale not stated here;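 note: the control signal comes from parental cells without the receptor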
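cAMP rise detected as CNG-channel membrane depolarization by fluorescent dye (emission 590 nm), 30 min after compound, following 60 min dye loading containing 100 uM RO 20-1724 at room temperature. Cells: TSHR/CNG HEK 293, with parental CNG HEK 293 as control.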
HEK293 cAMP cs: parental HEK293 cAMP activation (counter-screen); AID 938; parental HEK293 CNG cAMP sensor, membrane potential fluorescence; Potency, µM (top dose mostly 57.1 µM), actives largely listed as activators; actives 2.5% (n = 73,000); note: nearly all actives have a fitted effect of over 55% in size
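Parental HEK 293 cells stably expressing a cAMP-gated CNG channel were loaded with membrane potential dye containing 100 uM RO 20-1724 for 60 min. Compound added for 30 min; depolarization read as fluorescence intensity at 590 nm.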
Casp7 inh: caspase-7 (human) inhibition, allosteric or competitive. AID 889. P55210. actives 0.02% (n = 75,000). Potency, µM (doses to about 57.5 µM), usual class: inhibitors. recombinant caspase-7, Ac-DEVD-AFC fluorescence rate; active = well fitted inhibition curve with a large enough effect in the main read-out, with a control signal flat, not every such curve was filed as active; inconclusive = small, poorly fitted or top-dose-only effect, or a change in a side signal
Target sequence (P55210 24-198 limits assumed): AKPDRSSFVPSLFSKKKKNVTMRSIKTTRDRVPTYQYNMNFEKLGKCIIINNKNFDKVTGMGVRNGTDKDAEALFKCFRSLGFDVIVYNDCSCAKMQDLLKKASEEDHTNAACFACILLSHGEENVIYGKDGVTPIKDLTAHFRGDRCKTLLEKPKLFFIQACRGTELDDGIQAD
Target sequence (P55210 207-303 limits assumed): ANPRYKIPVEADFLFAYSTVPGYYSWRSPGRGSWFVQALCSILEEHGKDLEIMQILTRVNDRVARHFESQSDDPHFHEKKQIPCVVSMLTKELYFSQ
ERK AVP block: vasopressin-driven ERK pathway inhibition; Potency, µM (top dose mostly 57.5 µM), actives largely listed as inhibitors; actives 0.99% (n = 72,000); HEK293-V1b, vasopressin-stimulated pERK AlphaScreen; note: nearly all actives have a fitted effect of over 55% in size
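Overnight-seeded V1b-HEK293 cells in 1% FBS got compound, then vasopressin (25 nM final, 5 min, 37C), then lysis buffer. AlphaScreen detection of phospho-ERK; activity normalized to basal and full-stimulation controls.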
Of the large screens only hits and unclear results are named; the others gave an inactive call. Compounds with a hit are over-represented: about 4.5% of the library has one in this group of screens. Unless noted, calls come from the whole dose curve; as a rule, active = well fitted curve in the direction sought with a large enough effect; inconclusive = small, poorly fitted or top-dose-only effect, or another doubt; inactive = no such curve, though single readings can be large; an effect the other way counts as inactive or inconclusive.

COc1c(O)c(O)cc2c1oc1c3ccccc3oc(=O)c21	none (no result: GBA mod, TSHR ag, HEK293 cAMP cs)
O=C(CCCc1nc(-c2ccc(Cl)cc2)no1)Nc1cccnc1	none (no result: GBA mod)
Cc1cccc(-c2nc(C#N)c(N3CCCCCC3)o2)c1	TSHR ag 25µM, ERK AVP block inconclusive
CC[C@H](NC(C)C)[C@H](O)c1ccc(O)c(O)c1	TSHR ag inconclusive, HEK293 cAMP cs 0.25µM, ERK AVP block inconclusive (no result: GBA mod)
Cc1c(O)ccc2c3c(c(=O)oc12)CCCC3	Casp7 inh inconclusive, ERK AVP block 16µM (no result: Casp1 inh)
O=C(c1ccco1)N1CCC[C@@]2(CCN(c3cccc(-c4ccccc4)c3)C2)C1	TSHR ag inconclusive, HEK293 cAMP cs inconclusive (no result: GBA mod)
CC(C)N(Cc1ccccc1)C(=O)COC(=O)c1ccc2c(c1)OCCO2	TSHR ag inconclusive, HEK293 cAMP cs inconclusive
C[C@@H](C(=O)O)c1cccc(C(=O)c2ccccc2)c1	none (no result: GBA mod)
O=C1OCCC1Sc1nc2ccccc2n1-c1ccccc1 (stereo not given)	ERK AVP block 16µM
C=Cc1cccc(C)c1	none (no result: GBA mod)
Nc1ccccc1N=Nc1c(S(=O)(=O)O)cc2cc(S(=O)(=O)O)cc(O)c2c1O	none (no result: GBA mod)
Nc1ncnc2c1c(-c1ccc(Oc3ccccc3)cc1)cn2C1CCCC1	ERK AVP block 7.9µM (no result: GBA mod)
COc1ccccc1NC(=O)CSc1nnc(Cc2cccn2C)n1CCc1ccccc1	TSHR ag inconclusive, HEK293 cAMP cs 20µM, ERK AVP block inconclusive
Cc1noc(C)c1CSc1nnc(-c2ccccc2)n1Cc1ccco1	TSHR ag inconclusive, HEK293 cAMP cs 16µM
CN(C)S(=O)(=O)c1ccc2c(c1)c(=O)c(C(=O)NCCCN1CCCCCC1)cn2C	ERK AVP block 16µM (no result: GBA mod)
O=C(CSc1nc2ccccc2c2ccccc12)c1ccccc1	none (no result: GBA mod)
Cc1cc(NC(=O)c2cc(-c3cccnc3)nc3c(C)c(C)ccc23)no1	TSHR ag inconclusive, HEK293 cAMP cs 25µM
CC(C)(C)c1onc(OCP(=O)(O)O)c1C[C@@H](N)C(=O)O	none (no result: GBA mod)
CNc1nc(-c2cccc(NS(C)(=O)=O)c2)nc2ccccc12	none (no result: GBA mod)
Cc1cc(O)c(C(C)C)cc1CN1CCCCC1	ERK AVP block inconclusive (no result: GBA mod)
Cn1c(=O)[nH]c(=O)c2[nH]c(N(Cc3ccccc3)Cc3ccccc3)nc21	TSHR ag inconclusive, ERK AVP block 25µM
CCN1CCN(S(=O)(=O)c2ccc3[nH]c(=O)oc3c2)CC1	TSHR ag inconclusive, HEK293 cAMP cs 32µM (no result: GBA mod, ERK AVP block)
COC(=O)c1cc(OC)c(OC)cc1NC(=O)C1CCC(=O)N1S(=O)(=O)c1ccc(C)cc1 (stereo not given)	ERK AVP block 25µM
COC(=O)C1=C2N(Cc3ccccc3)C(C)=C(C(=O)OC)C(c3ccccc3)N2C(=O)[C@](O)(C(=O)OC)C1 (stereo not given in full)	TSHR ag inconclusive, HEK293 cAMP cs inconclusive (no result: GBA mod)
Cc1noc(/C=C/N(C)C)c1S(=O)(=O)N1CCCC(C(=O)NCc2ccc(F)cc2)C1 (stereo not given)	none (no result: GBA mod)
CCOC(=O)c1[nH]c(C)c(C(=O)N2CCN(c3ccc(F)cc3)CC2)c1C	TSHR ag inconclusive, HEK293 cAMP cs inconclusive
O=[N+]([O-])c1ccc(-c2nc(-c3ccc(F)cc3)c(-c3ccncc3)[nH]2)cc1	ERK AVP block 20µM (no result: GBA mod, TSHR ag, HEK293 cAMP cs)
COc1ccc(-c2nc(C#N)c(N3CCN(c4ccccc4)CC3)o2)cc1	none (no result: GBA mod, TSHR ag)
O=C(c1cc(C(F)(F)F)cc(C(F)(F)F)c1)N1CCC2(CC1)CCN(c1ccncc1)CC2	TSHR ag inconclusive, HEK293 cAMP cs 3.2µM (no result: GBA mod)
O=C(COC(=O)c1ccccc1F)c1ccc(-n2nncc2-c2ccco2)cc1	TSHR ag inconclusive, HEK293 cAMP cs 25µM
O=C(c1cccc(F)c1)N1CCC2(CC1)CCN(c1ncccn1)CC2	none (no result: GBA mod)
O=C(Oc1ccccc1)N1CCC2(CCCN(c3ncccn3)C2)CC1	TSHR ag inconclusive, HEK293 cAMP cs 20µM (no result: GBA mod)
CCC(C)(c1ccc(C(=O)OC)s1)c1ccc(C(=O)OC)s1	TSHR ag inconclusive, HEK293 cAMP cs 20µM (no result: GBA mod)
c1nc(N2CCOCC2)c2cc(-c3ccoc3)ccc2n1	ERK AVP block inconclusive (no result: GBA mod)
Cc1nn(-c2ccccc2)c2c1C(c1c(C)[nH]c(C#N)c1C)C(C#N)=C(N)O2 (stereo not given)	GBA mod 11
N#Cc1cccc(NC(=O)N2CC[C@@]3(CCCN(C(=O)c4csnn4)C3)C2)c1	none (no result: GBA mod)
Cc1nnc(NC(=O)c2ccccc2F)s1	GBA mod 7.9
O=C(Nc1ccc2nn(-c3ccccc3)nc2c1)c1ccc2c(c1)OCCO2	TSHR ag inconclusive, HEK293 cAMP cs inconclusive, ERK AVP block 16µM (no result: GBA mod)
COc1ccc(CCn2c(-c3ccco3)nc3nc4ccccc4nc32)cc1	Casp7 inh inconclusive (no result: Casp1 inh)
CCC(C)NC(=O)C1CCCN(S(=O)(=O)c2ccc(-n3cnnn3)cc2)C1 (stereo not given)	none
N#CCSc1nnc(Cc2cccc3ccccc23)n1C1CCCCC1	TSHR ag inconclusive, HEK293 cAMP cs 16µM (no result: GBA mod)
C=CCn1c(SCC(=O)c2cccs2)nc2sc(CC)cc2c1=O	TSHR ag inconclusive, HEK293 cAMP cs 16µM, ERK AVP block inconclusive (no result: GBA mod)
Cn1cccc1Cc1nnc(SCC(=O)Nc2nccs2)n1CCc1ccccc1	ERK AVP block 16µM (no result: GBA mod)
COc1ccc(NC(=O)CN2CCN(CC(=O)Nc3ccccc3Cl)CC2)cc1Cl	none (no result: GBA mod)
COc1ccc(/C=C/C(=O)c2ccc(C)s2)cc1	Casp7 inh inconclusive (no result: GBA mod, Casp1 inh, TSHR ag, HEK293 cAMP cs)
O=c1cc(-c2ccc(O)cc2)oc2cccc(O)c12	ERK AVP block 4µM (no result: GBA mod, TSHR ag, HEK293 cAMP cs)
Clc1ccccc1-c1nccc(-n2ccnc2)n1	ERK AVP block inconclusive (no result: GBA mod)
CN1CCc2c(sc3c2C(=O)NC(/C=C/c2ccco2)N3)C1 (stereo not given)	Casp7 inh inconclusive, ERK AVP block 16µM (no result: Casp1 inh)
c1nc(NCCN2CCOCC2)c2c3c(sc2n1)CCCCC3	GBA mod 7.5, TSHR ag inconclusive, HEK293 cAMP cs inconclusive
CCCC(c1nnnn1C(C)(C)CC)N1CCN(C2CCCC2)CC1 (stereo not given)	TSHR ag inconclusive, HEK293 cAMP cs 1µM
